Experimental data: PubChem BioAssay (NCATS)
Inconclusive results are not listed. A number with no mark means an inactive call. The source made the active and inactive calls. The call rests on the fitted dose curve; in most records, active means well fitted inhibition curve with a large enough effect; inconclusive means small, poorly fitted or top-dose-only effect; inactive means flat fitted curve, though single readings scatter.

Each molecule was assayed on CRL-7250 (assay: Cytotoxic Profiling of Annotated Libraries Using Quantitative High-Throughput Screening (AID 1296008; further: nearly all actives have a fitted effect of over 60% in size)). Conditions: Five cell lines viability, CellTiter-Glo ATP luminescence, 48-72 h; max response: stronger effect = lower value.
Procedure, shortened: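 Cytotoxicity was measured as CellTiter-Glo ATP luminescence, read after 10 min at room temperature. Compound treatment of the cells lasted 48 or 72 hr at 37 degrees Celsius in a qHTS format.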
On the % scale 0 is the no-effect control and ±100 the full control effect; potency means the concentration at half of the fitted maximal effect.

Row | SMILES | max response [%] | outcome | Potency
1 | CC1=C(C(=O)OC2CCCCC2)C(c2ccc([N+](=O)[O-])cc2)C2=C(CC(C)(C)CC2=O)N1 (stereo not given) | 1.32 | – | –
2 | CCO[C@H]1CN(C2CCC(O)(c3ccc4c(c3)OCO4)CC2)C[C@@H]1NC(=O)CNC(=O)c1cccc(C(F)(F)F)c1 (stereo not given in full) | 1.15 | – | –
3 | Cc1cnn(-c2ccccc2)c1NC(=O)COCc1ccccc1 | -16.8 | – | –
4 | Fc1ccc(-c2nc(-c3c(F)cccc3F)[nH]c2-c2ccncc2)cc1 | -5.53 | – | –
5 | Cc1cn2c(n1)Cc1ccc(Cl)cc1C(c1ccc(N)cc1)=N2 | -3.82 | – | –
6 | CCn1c(N)c(C(=O)NC)c(=O)c2ccc(C#CC(C)(O)COC)nc21 (stereo not given) | -33.6 | – | –
7 | COc1ccc(NC(=O)c2ccc(C(=N)N(C)C)cc2)c(C(=O)Nc2ccc(Cl)cn2)c1 | 3.5 | – | –
8 | CC1(C)CC[C@]23CO[C@@]4(CCC5[C@@]6(C)CC[C@H](O[C@@H]7OC[C@H](O[C@@H]8O[C@H](CO)[C@@H](O)[C@H](O)[C@H]8O[C@@H]8OC[C@@H](O)[C@H](O)[C@H]8O)[C@H](O)[C@H]7O)[C@@](C)(CO)C6CC[C@@]5(C)[C@]4(C)CC2=O)[C@@H]3C1 (stereo not given in full) | -12.4 | – | –
9 | CC(C)(C)C1CCN(C(=O)n2ncc(C(O)(c3ccccc3)c3ccccc3)n2)CC1 | – | inactive | –
10 | CN(C)[C@@H]1CCc2[nH]c3ccc(NC(=O)c4ccc(F)cc4)cc3c2C1 | -12.5 | – | –
11 | O=C(NCCN1CCC(n2c(=O)[nH]c3ccccc32)CC1)c1ccc2ccccc2c1 | 1.03 | – | –
12 | COc1ccc2cc3c(NC(=O)c4ccco4)nn(C)c3nc2c1 | -20.9 | – | –
13 | CCCc1cc(C)n(C)c(=O)c1CN(C)C(=O)c1cc(-c2ccc(N3CCN(C(C)C)CC3)nc2)cc2c1cnn2C(C)C | -1.11 | – | –
14 | O=C(Nc1ccc(-c2ccc(Cl)c(Cl)c2)cc1)C1=C(O)c2ccccc2S(=O)(=O)N1 | – | inactive | –
15 | COc1ccc(C2(CNC(=O)c3ccc(NC(=O)c4ccco4)cc3)CCOCC2)cc1 | -30.6 | – | –
16 | O=C(NC[C@H](O)CN1CCc2ccccc2C1)c1ccnc(NC2CCC2)c1 | -5.29 | – | –
17 | C[C@@H]1C[C@H]2O[C@@]3(O[C@@H]2C(C)(C)O)C(O)[C@@]2(C)C4CCC5C(C)(C)[C@@H](O[C@H]6OC[C@H](O)[C@@H](O)[C@@H]6O)CC[C@@]56C[C@@]46CC[C@]2(C)C13 (stereo not given in full) | 1.57 | – | –
18 | C=CC(=O)N1CCC[C@@H](n2nc(-c3cccc(C(=O)Nc4ccc(C(C)C)c(C)c4)c3)c3c(N)ncnc32)C1 | – | – | 20.6 µM (active)
19 | COc1cc(CCc2cc(NC(=O)c3ccc(N4CC(C)NC(C)C4)cc3)n[nH]2)cc(OC)c1 (stereo not given) | – | – | 9.2 µM (active)
20 | CCN(CCNC(=O)Nc1ccccc1Br)c1cccc(C)c1 | -1.67 | – | –

Row | SMILES | max response [%] | outcome | Potency
21 | COc1ccccc1C(=O)Nc1cccc(NC(=O)c2cccc(C)c2)c1 | -5.11 | – | –
22 | CC(=O)O[C@H]1CC(C)(C)CC2[C@]13CO[C@@]21CCC2[C@@]4(C)CC[C@H](O[C@@H]5OC[C@H](O[C@@H]6O[C@H](CO)[C@@H](O)[C@H](O)[C@H]6O[C@@H]6OC[C@@H](O[C@@H]7O[C@H](CO)[C@@H](O)[C@H](O)[C@H]7O)[C@H](O)[C@H]6O)[C@H](O)[C@H]5O[C@@H]5O[C@H](CO)[C@@H](O)[C@H](O)[C@H]5O)[C@@](C)(CO)C4CC[C@@]2(C)[C@]1(C)C[C@H]3O (stereo not given in full) | – | – | 2.19 µM (active)
23 | CN1CCN(c2ccc(OC(F)(F)F)c(Nc3ncc4c(n3)-c3c(c(C(N)=O)nn3CCO)CC4)c2)CC1 | -11.3 | – | –
24 | C=CC(=O)N1CCCC(n2nc(-c3ccc(Oc4ccccc4)cc3)c3c(N)ncnc32)C1 (stereo not given) | 3.87 | – | –
25 | C=CC(C)(O)CC[C@@H]1[C@@]2(C)CCCC(C)(C)C2CC[C@@]1(C)O (stereo not given in full) | -17.3 | – | –
26 | O=C(COc1ccc(C(=O)c2ccccc2)cc1)NC1CCN(Cc2ccccc2)CC1 | – | – | 8.2 µM (active)
27 | CC(=O)NCc1cccc(OC[C@@H](O)CNCCc2ccc(NS(=O)(=O)c3ccccc3)cc2)c1 | -6.68 | – | –
28 | C[C@H]1CC[C@@]2(OC1)O[C@H]1CC3C4CC[C@H]5C[C@@H](O)CC[C@]5(C)C4=CC(=O)[C@]3(C)[C@H]1[C@@H]2C (stereo not given in full) | – | inactive | –
29 | CCOC(=O)c1cnn(-c2ccccc2)c1NC(=O)c1cc2nc(-c3ccco3)cc(C(F)(F)Cl)n2n1 | -4.16 | – | –
30 | COC(CCc1ccc(O)cc1)CC(=O)CCc1ccc(O)cc1 (stereo not given) | 3.53 | – | –
31 | COCCN(C(=O)c1cc(OC)c(OC)c(OC)c1)c1nc(-c2ccccc2)cs1 | -0.0444 | – | –
32 | CC(C)c1ccc(NC(=O)Cn2cnc3c2c(=O)n(C)c(=O)n3C)cc1 | – | inactive | –
33 | CN(C)C(=O)Nc1cc(-c2ccccc2)ccc1N(C)C | -26.2 | – | –
34 | CCCCCc1ccc(/C=C/C(=O)Nc2cc(Cl)ccc2C(=O)O)cc1 | -6.38 | – | –
35 | O=C(Nc1ccc(Cl)cc1)c1ccccc1NCc1ccncc1 | 0.592 | – | –
36 | NCCOc1cc(C(=O)Nc2cc(OCCN)c3ccccc3n2)nc(C(=O)Nc2cc(OCCN)c3ccccc3n2)c1 | – | – | 7.31 µM (active)
37 | C=C1/C(=C/C=C2\CCC[C@]3(C)[C@@H]([C@H](C)/C=C/[C@H](O)C4CC4)CC[C@@H]23)C[C@@H](O)C[C@@H]1O | -7.4 | – | –
38 | CC(=O)N[C@H]1[C@H](O[C@H]2CC[C@@]3(C)C(CC[C@]4(C)C3CC=C3C5CC(C)(C)CC[C@]5(C(=O)O)C(O)C[C@]34C)C2(C)C)O[C@H](CO[C@@H]2O[C@H](C)[C@H](O)[C@H](O)[C@H]2O[C@@H]2OC[C@@H](O)[C@H](O)[C@H]2O)[C@@H](O)[C@@H]1O (stereo not given in full) | -3.47 | – | –
39 | Nc1nc2c(ncn2C2OC3COP(=O)(O)OC3C2O)c(=O)[nH]1 (stereo not given) | -27.3 | – | –
40 | COc1ccc(-c2c(C)nn3c(NCCN4CCOCC4)cc(C)nc23)cc1OC | -19 | – | –
